GPR151 ag: activates the human receptor GPR151. Q8TDV0. PathHunter beta-arrestin GPR151 cells, luminescence. activation, % at 11.2 µM. 650,000 compounds, 1% hits; in the data active = activation above about 4.9%;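 note: 0% = median of compound wells and 100% = cells with positive control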
FBW7 act: human FBW7 E3 ligase activation, primary screen | AlphaScreen FBW7–phospho-cyclin E peptide binding, activator screen | normalized activity (activation), % at 26.1 µM | 650,000 compounds, 0.13% hits; in the data active = normalized activity above about 1.9%;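 note: purified mutant Fbw7 with reduced substrate affinity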
Target sequence (Q969H0 whole entry, looked up): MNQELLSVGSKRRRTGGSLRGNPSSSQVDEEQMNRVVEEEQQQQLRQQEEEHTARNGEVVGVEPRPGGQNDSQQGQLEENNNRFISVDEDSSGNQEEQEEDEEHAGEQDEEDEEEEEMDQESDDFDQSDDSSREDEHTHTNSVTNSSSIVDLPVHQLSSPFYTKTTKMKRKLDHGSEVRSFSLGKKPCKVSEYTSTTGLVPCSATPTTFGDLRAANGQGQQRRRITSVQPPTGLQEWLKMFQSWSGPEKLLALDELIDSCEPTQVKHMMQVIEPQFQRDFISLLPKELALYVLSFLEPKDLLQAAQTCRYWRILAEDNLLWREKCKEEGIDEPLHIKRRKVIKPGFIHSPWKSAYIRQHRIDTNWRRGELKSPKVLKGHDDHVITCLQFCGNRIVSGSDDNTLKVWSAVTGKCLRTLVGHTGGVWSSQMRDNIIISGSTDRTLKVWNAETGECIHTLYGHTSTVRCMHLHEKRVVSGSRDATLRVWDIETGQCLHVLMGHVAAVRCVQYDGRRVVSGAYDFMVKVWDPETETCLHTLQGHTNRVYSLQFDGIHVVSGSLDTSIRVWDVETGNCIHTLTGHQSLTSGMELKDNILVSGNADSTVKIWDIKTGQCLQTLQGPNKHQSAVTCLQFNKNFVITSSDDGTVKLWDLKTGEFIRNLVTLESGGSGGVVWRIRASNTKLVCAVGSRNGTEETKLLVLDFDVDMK
MITF primary: human MITF inhibition, primary screen | AID 1259374 | inhibition, % at 2.6 µM | O75030 | 650,000 compounds, 0.91% hits | AlphaScreen MITF homodimerization, bead proximity signal; in the data active = inhibition above about 50%;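 note: 0% = vehicle wells with protein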
TEAD-YAP block: TEAD-YAP interaction inhibition | inhibition, % at 9.12 µM | HEK-TIYL cells, TEAD-Gal4/YAP UAS-luciferase luminescence | 640,000 compounds, 1.4% hits | AID 1259422; in the data active = inhibition above about 32%;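 note: 0% = median of test compound wells and 100% = reference inhibitor wells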
* marks the source's active call; other numbers are inactive results. This is a sample that favours compounds with a hit; in the whole collection about 3.4% have one here.

SMILES	GPR151 ag	FBW7 act	MITF primary	TEAD-YAP block
CCCc1ccc(-c2ccc(C(=O)Nc3nc4ccccc4s3)cc2)nc1	1	0	8	7
COC(=O)c1sc(NC(=O)CSc2nnc3ccccn23)c(C(=O)OC)c1C	0	0	-11	-4
O=C(O)CNc1nc2ccccc2s1	-2	1	32	11
O=c1c(CN2CCCCC2)coc2ccc(Cl)cc12	-1	0	2	-7
O=C(NNC(=O)c1ccccc1I)NC1CCCCC1	-1	0	-1	-1
CCCN1C(=O)C2C(C(=O)Nc3ccc(C)c(C)c3)C3C=CC2(O3)C1C(=O)NC1CCCCC1 (configuration not stated)	0	0	3	9
COc1ccc(CC(=O)Nc2cc(-c3cnn(C)c3)ccn2)cc1	-1	0	-6	43*
O=C(Nc1cc(Cl)ccc1Cl)c1cc(Cl)cc(Cl)c1O	1	0	2	57*
CCCn1cc(NC(=O)c2cc3ccccc3o2)cn1	-1	0	-9	-55
CC(=O)Nc1cccc(-c2cccc3cnc(Nc4ccc(-n5cnc(C)n5)cc4)nc23)c1	-1	0	21	57*
COc1ccccc1C(=O)NNC(=O)c1cnccn1	1	-1	7	11
COc1cc([N+](=O)[O-])cc2c1NC(c1ccc(C(=O)O)cc1)C1CC=CC21 (configuration not stated)	-1	0	75*	7
O=[N+]([O-])c1ccccc1OCCN1CCCC1	0	0	10	-5
O=C1c2cccc3cccc(c23)C(=O)N1c1ccc(Br)cn1	2	0	-3	-3
c1ccc(-n2cnc3c(NC4CC4)nc(Nc4ccc(N5CCOCC5)cc4)nc32)cc1	1	0	7	33*
Oc1ccc(C2=Nn3c(nnc3-c3cccc(F)c3)SC2)cc1O	-1	0	2	61*
CNC(=O)c1cc(N2CCOCC2)ccc1Nc1cc(Nc2ccc3c(c2)CC(=O)N3)ncc1C(F)(F)F	-1	0	-11	18
CN(C(=O)c1cc(COc2cccc3cnccc23)on1)C1CCCCC1	-1	0	-9	43*
CC(C)(C)NC(=O)c1ccccc1NC(=O)CCc1ccccc1	3	0	1	-7
O=[N+]([O-])c1ccc(S(=O)(=O)N2CCN(Cc3ccccc3F)CC2)cc1	-1	0	46	-10
O=C(COC(=O)c1ccccc1[N+](=O)[O-])c1ccccc1Cl	-2	0	12	34*
N#Cc1c(NC(=O)c2cccc3ccccc23)sc2c1CCC2	-1	0	-11	58*
Cc1ncn(-c2ccc(Nc3nccc(-c4cc(C#N)cc(N5CCCC5)c4)n3)cc2)n1	-1	0	2	-6
O=C1c2ccccc2C(=O)N1CCCC1(c2ccc(F)cc2)OCCO1	0	0	4	3
CCOc1cc(/C=C2/C(=N)N3C(c4ccccc4)=CSC3=NC2=O)ccc1OCc1ccc(F)cc1	0	0	15	8
SMILES	GPR151 ag	FBW7 act	MITF primary	TEAD-YAP block
CCc1nn2cc(-c3ccc(F)cc3)nc2s1	-10	0	9	40*
COc1cc(/C=N/Nc2ccccc2[N+](=O)[O-])cc(Br)c1O	-5	0	9	-54
COc1cc(Nc2nc(NC3CC3)c3ncn(-c4ccsc4)c3n2)cc(OC)c1OC	2	0	2	34*
CC(C)N(CCNC(=O)c1cccc(Oc2ccccc2)n1)C(C)C	-1	3.1*	-2	13
CN1CCN(C(=S)NC(=O)/C=C/c2ccc(Br)cc2)CC1	0	0	10	1
CCOC(=O)C1=C(C)N=c2s/c(=C\c3cc(Br)c(OC)c(Br)c3)c(=O)n2C1c1ccc(OC)cc1 (configuration not stated)	0	0	-7	-13
CC(C)CNc1ncnc2ccc(Br)cc12	1	0	-5	42*
CCCc1[nH]n(-c2ccc(F)cc2)c(=O)c1C=Nc1ccccc1	-1	0	8	4
COc1ccc(-c2nnc3n2N=C(c2ccc(F)cc2)CS3)cc1	-1	1	15	14
COc1ccc(-c2cnc3ccc(NC4CCOCC4)nn23)cn1	0	0	11	9
O=c1[nH]c(-c2cc(O)c(O)c(O)c2)nc2sc3c(c12)CCCC3	0	0	-1	60*
CCCCOC(=O)C1=C(C)NC2=C(C(=O)CCC2)C1c1cc(Cl)c(O)c(OC)c1 (configuration not stated)	0	0	-2	10
CC1CCCCN1c1ncnc(N)c1[N+](=O)[O-] (configuration not stated)	-1	0	-3	42*
COc1cccc(/C=N/Nc2ccc(C(=O)O)cc2)c1O	-6	0	-15	84*
N#Cc1cc(-c2ccnc(Nc3ccc(-n4cc(-c5cccnc5)nn4)cc3)n2)cc(N2CCOCC2)c1	0	0	2	-13
Cc1ccc2ncnc(NC3CCCCC3)c2c1	-1	0	32	37*
CC1C/C(=N\NC(=O)c2ccccc2F)CC(C)(C)C1 (configuration not stated)	-3	0	2	-48
COc1ccc(/C(C)=N/Nc2ccc([N+](=O)[O-])cc2S(=O)(=O)N2CCOCC2)cc1	1	0	-5	0
CCOC(=O)C1=CS/C(=C2/C(=S)C(C)(C)N(C(=O)CC(C)C)c3ccc(OCC)cc32)S1	0	0	-4	7
CCN1CCN(c2ncn(-c3ccc(Nc4nccc(-c5cncc(N6CCOCC6)c5)n4)cc3)n2)CC1	2	0	6	60*
COc1ccc(/C=C2/C(=O)ON=C2c2ccccc2)cc1OC	2	-1	65*	-26
COc1ccc(CC(=O)Nc2cc(C)on2)cc1	-1	0	18	4
O=C(O)c1ccc(Nc2nc(-c3ccc(O)c(O)c3)cs2)cc1	-2	0	92*	-4
c1cc(-n2cnc3c(Nc4ccc(N5CCOCC5)cc4)nc(NCCN4CCOCC4)nc32)cs1	0	0	3	45*
O=C(CCCn1c(SCc2ccc(F)cc2)nc2ccsc2c1=O)NCCc1ccccc1	1	0	-1	-5
SMILES	GPR151 ag	FBW7 act	MITF primary	TEAD-YAP block
Cc1cc(C)c(C#N)c(SCC(=O)Nc2nccs2)n1	-1	0	-3	-54
O=C(Cn1c2ccccc2c(=O)c2ccccc21)N/N=C/c1ccccc1O	1	0	15	45*
O=C(NCCc1ccc(O)cc1)c1cccc(Nc2ccc(N3CCOCC3)cc2)n1	0	0	2	57*
CN(C)S(=O)(=O)c1cccc(-c2cn3cc(Cl)ccc3n2)c1	-1	0	15	-44
COc1ccc(C(=O)Nc2ccc(S(=O)(=O)Nc3cc(OC)ncn3)cc2)cc1	1	0	15	5
CCOC(=O)c1c(NC(=O)CSc2nnc(CNC(=O)COc3ccccc3)n2CCc2ccccc2)sc2c1CCC2	2	0	-11	-2
COc1ccc(C(=O)C[n+]2cc(-c3ccc(OC)cc3)n3c2CCCCC3)cc1	0	0	-3	38*

Screening results as filed in PubChem.
